Spn DPM-DC inh: inhibitors of Streptococcus pneumoniae diphosphomevalonate decarboxylase. 65,000 compounds, 0.49% hits. AID 556. calls only at 10 µM. purified DPM-DC, PK/LDH coupled NADH fluorescence;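 active = the 320 compounds with the highest percent inhibition in the single-dose primary screen, excluding strongly autofluorescent ones, cut at about 32% in these data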;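 note: kinetic rate of NADH fluorescence loss reporting ADP formed by the decarboxylase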
NADH enzymes: blocks coupling enzymes of NAD/NADH assays; coupled PK/LDH NADH assays, four targets; IC50, µM (top dose mostly 10 µM), for inactives: at the highest dose inhibition; 65,000 compounds, 0.02% hits;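 active = single-dose screening hits from any of four coupled enzyme assays that gave an IC50 when retested across doses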;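 note: the DPM-DC format reads NADH fluorescence rather than 340 nm absorbance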
A340 absorber: compounds absorbing at 340 nm; compound absorbance at 340 nm, fold over control; fold change at 10 µM; 65,000 tested, under 10 active;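 active = at 10 µM dose, initial 340 nm absorbance at least 2 fold that of control wells; inactive = change under 2 fold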;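 note: initial absorbance extrapolated from kinetic A340 decline of NADH oxidation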
Fluor 339 460: intrinsic fluorescence of library compounds, ex339/em460 – biochemical, MLSMR library, data from DPM-DC assay, artefact control, profiling panel; compound autofluorescence, ex339/em460 nm, NADH buffer; hits give high values; 1 = no-compound wells, NADH background; fluorescence fold increase at 10 µM; 65,000 compounds, 5.5% hits; AID 709;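 active = at 10 µM, mean starting fluorescence two-fold or more over control wells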;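 note: signal is the first read of a kinetic run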
Spn MK inh: S. pneumoniae mevalonate kinase inhibition. purified MK, PK/LDH-coupled NADH absorbance 340 nm. inhibition, % at 10 µM. 65,000 compounds, 0.48% hits. AID 555;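 active = ranked among the strongest by inhibition in the single 10 µM screen, a fixed top-ranked set picked for dose follow-up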
PMK inhibit: S. pneumoniae PMK inhibition; 65,000 compounds, 0.49% hits; inhibition, % at 10 µM; AID 539; purified PMK, PK/LDH-coupled NADH absorbance 340 nm;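 active = top-ranked compounds by inhibition in the single 10 µM screen, taking a fixed number of the strongest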;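 note: 0% = full reaction with DMSO carrier and 100% = background rate without enzyme reaction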
Numbers without * were called inactive; i = inactive; x = not tested or not shown; + = active, no number. Compounds with a hit are over-represented: about 6.8% of the library has one in this group of screens.

SMILES	Spn DPM-DC inh	NADH enzymes	A340 absorber	Fluor 339 460	Spn MK inh	PMK inhibit
c1ccc2c(c1)ncc1cccn12	x	5.0%	1.09	2.11*	1.0	8.0
O=c1[nH]nc(Sc2ncnc3sccc23)n1CCc1ccccc1	i	5.0%	1.01	1.02	5.0	11.0
N=c1c(S(=O)(=O)c2ccc(Cl)cc2)cc2c(=O)n3ccccc3nc2n1CCN1CCOCC1	x	0.0%	1.04	4.96*	x	0.0
CC(C)(C)C(=O)Cn1c(=O)n(CC2CCCO2)c(=O)c2ccccc21 (configuration not stated)	i	7.0%	0.99	1.02	3.0	16.0
COc1nc(-c2ccccc2)ccc1-c1noc(C)n1	i	6.0%	1.08	1.28	9.0	0.0
Cc1nc(NCCO)c(C#N)c2c1COC(C)(C)C2	x	2.0%	1.06	1.98	0.0	3.0
CCOC(=O)N1CCN(C(=O)c2cn(CC(C)C)c(=O)c3c2c2ccccc2n3C)CC1	x	15.0%	1.03	4.18*	13.0	16.0
CCOc1ccc(OCC)c(NC(=O)CN2CCN(c3cccc(C)c3)C(C)C2)c1 (configuration not stated)	i	15.0%	1.04	1.04	42.0*	3.0
O=C(O)CCc1ccc(-c2ccc(Cl)cc2)n1CC(=O)O	i	2.0%	1.04	1.1	3.0	2.0
O=C(NCc1cccs1)C1CCN(S(=O)(=O)c2cccc3cccnc23)CC1	i	3.0%	1.03	1.04	9.0	0.0
CCOC(=O)c1c(C)n(C)c2ccc(OC)c(NC(=O)CN3CCN(C(=O)c4ccco4)CC3)c12	i	3.0%	1.03	1.13	0.0	9.0
CS(=O)(=O)N1CCCC(C(=O)NCCc2ccccc2)C1 (configuration not stated)	i	3.0%	1.03	1.11	7.0	1.0
C/C=C(\C)CN1CCN(c2ccccc2F)CC1	i	17.0%	1.07	1.1	51.0*	0.0
CCOCCn1c(CN(Cc2ccccc2)Cc2ccccc2)nc2c1c(=O)n(C)c(=O)n2C	i	7.0%	0.99	1.09	11.0	4.0
Clc1cccc(-c2ccc(/C=N/n3cnnc3)o2)c1	+	3716µM*	1.26	1.23	7.0	0.0
COc1cc(CCC(=O)N2CCN(c3ccc(N4CCOCC4)nn3)CC2)cc(OC)c1OC	x	12.0%	1.03	2.16*	8.0	15.0
Cc1c(NC(=O)C(C)Sc2nc3ccccc3c(=O)n2CCO)c(=O)n(-c2ccccc2)n1C (configuration not stated)	i	8.0%	1.02	1.15	9.0	16.0
CCc1c(C)sc(NC(=O)c2cccs2)c1C(=O)OC(C)C	x	12.0%	1.06	2.08*	10.0	13.0
Cn1cc(Br)c(C(=O)NC2CCCCC2)n1	i	3.0%	0.99	0.96	8.0	10.0
CCOC(=O)c1sc(NC(=O)C2CC2)cc1C	i	3.0%	1.05	1.03	4.0	0.0
O=C1c2ccccc2NC(c2ccc(F)cc2)N1Cc1ccco1 (configuration not stated)	x	5.0%	1.06	3.82*	5.0	4.0
COc1ccccc1-c1nc(C#N)c(N2CCN(C(c3ccccc3)c3ccccc3)CC2)o1	x	14.0%	1.06	3.85*	15.0	12.0
COc1ccc(-c2noc(CCC(=O)Nc3nc4ccccc4s3)n2)cc1	i	1.0%	1.02	1.06	2.0	6.0
O=C1c2ccccc2NC(c2ccccn2)N1c1ccc(Cl)cc1 (configuration not stated)	x	10.0%	0.98	4.83*	5.0	14.0
CC(C)Cn1cc(C(=O)N2CCOCC2)c2c3ccccc3n(C)c2c1=O	i	8.0%	1.05	2.6*	2.0	14.0
SMILES	Spn DPM-DC inh	NADH enzymes	A340 absorber	Fluor 339 460	Spn MK inh	PMK inhibit
c1ccc2[nH]c(SN3CCOCC3)nc2c1	i	26.0%	0.98	1.11	54.0*	13.0
CCOc1cc(-c2cc(-c3ccc(N)cc3)nc(N)c2C#N)ccc1O	x	9.0%	1.07	3.56*	12.0	5.0
CCN(CC)CCNC(=O)c1cc2c(-c3ccc(Cl)cc3)nn(C)c2s1	x	5.0%	1.1	2.15*	7.0	2.0
Cn1c(NCCO)nc2c(c1=O)C1(CCCCC1)Cc1ccccc1-2	x	0.0%	1.06	2.21*	0.0	0.0
NC(=O)c1ccccc1NC(=O)CS(=O)(=O)Cc1ccccc1	i	4.0%	1.01	1.05	4.0	8.0
Nc1cc(N)cc(-c2nc3ccccc3[nH]2)c1	+	17.0%	1.04	2.16*	7.0	10.0
CCOC(=O)CC1C(=O)NCCN1C(=O)c1cc2c(=O)n3cccc(C)c3nc2s1 (configuration not stated)	x	10.0%	1.13	2.14*	4.0	15.0
Cc1sc2c(c1C)CN(Cc1ccco1)CN2C(=O)c1ccccc1	i	5.0%	1.03	1.15	0.0	16.0
Cc1cc2c(cc1C)NC(c1cccnc1)C1=C(CC(C)(C)CC1=O)N2 (configuration not stated)	i	10.0%	1.3	0.96	11.0	10.0
O=c1[nH]c2cc3c(cc2cc1CN(CCCO)Cc1nnnn1Cc1ccc(F)cc1)OCO3	+	17.0%	1.18	3.14*	7.0	9.0
COC(=O)c1cc2nc(-c3ccc(OC)cc3)cc(C(F)(F)F)n2n1	x	6.0%	1.04	2.19*	11.0	0.0
COc1cccc(CC(NC(C)=O)C(=O)NC2CCN(c3nc(C)cc(C)c3C#N)CC2)c1 (configuration not stated)	i	5.0%	1.04	1.11	7.0	9.0
Cc1cc(-c2ccccc2)nc(N2CCC(C(=O)NC(C)C)CC2)n1	+	30.0%	0.95	3.27*	0.0	14.0
O=C(CCCC(=O)N(CC(=O)NC1CCCC1)Cc1ccc2c(c1)OCO2)Nc1ccccn1	i	8.0%	0.99	1.04	5.0	18.0
COC(=O)c1cc(OC)c(OC)cc1NC(=O)c1oc2ccccc2c1C	+	16.0%	1.07	2.46*	9.0	5.0
COc1ccccc1Oc1coc2cc(O)ccc2c1=O	x	9.0%	1.09	4.76*	0.0	17.0
N#Cc1nc(-c2ccc(OCc3ccccc3)cc2)oc1NCCCn1ccnc1	x	14.0%	1.02	3.95*	12.0	15.0
COc1cccc(-c2nnc3n2N=C(C(C)(C)C)CS3)c1	i	11.0%	1.04	1.08	9.0	23.0
Cc1ccc(-c2nnn(CC(=O)N(CC(=O)NCC3CCCO3)c3ccc(F)c(Cl)c3)n2)o1 (configuration not stated)	i	15.0%	1.06	1.05	0.0	44.0*
CCOC(=O)C1=C(N)OC2=C(C(=O)CCC2)C1c1ccccc1OCC (configuration not stated)	i	13.0%	1.03	1.14	6.0	13.0
Cc1nc2ccc3nc(NC(=O)c4ccc5c(c4)OCCO5)sc3c2s1	i	7.0%	1.04	3.47*	3.0	18.0
CCOc1ccc2[nH]c(=O)c(CN(CCO)C(=O)CC)cc2c1	i	12.0%	1.07	3.09*	0.0	5.0
COc1cc(-c2nnc(COc3ccc4ccccc4c3)o2)cc(OC)c1OC	i	15.0%	1.03	1.01	16.0	28.0*
CCOC(=O)c1cnn2c(C)cc(-c3ccccc3)nc12	x	9.0%	1.05	3.71*	6.0	12.0
